Test results taken from PubChem BioAssay (NCATS).
Where “and” joins values, the source holds several entries; their conditions need not be identical. Identical values can stand only once. Results filed as inconclusive are left out. Calls of active or inactive are those of the source. The call rests on the fitted dose curve; in most records, active means well fitted curve in the direction sought with a large enough effect; inconclusive means small, poorly fitted or top-dose-only effect, or another doubt; inactive means no such curve, though single readings can be large or run the other way.
On the % scale 0 is the no-effect control and ±100 the full control effect.

Assay: qHTS Assay for Identifying Gametocytocidal Compounds (AID 743244);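 further: actives lower the fluorescent signal which means gametocytes are killed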
Conditions: P. falciparum 3D7 stage III-V gametocytes, alamarBlue, 72 h; max response: stronger effect = lower value
Outline: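 Stage III–V gametocytes of P. falciparum 3D7 were seeded at 20,000 cells/well onto pre-dispensed compounds. After 72 h, 37 °C, 5% CO2, alamarBlue was added for another 24 h.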
In the case of OC[C@@H](O)[C@H]1O[C@@H]2O[C@H](C(Cl)(Cl)Cl)O[C@@H]2[C@H]1O, the max response is reported as 13.7% (inactive).
In the case of CNC(=O)OCC[N+](C)(C)C, the max response is reported as -1.58% (inactive).
In the case of [2H]C([2H])([2H])[C@H](N)Cc1ccccc1, the max response is reported as 14.3% (inactive).
For O=C1CCCCC1CN1CCCCC1 (stereo unspecified), the max response was -0.825% (inactive).
In the case of CCCC(=O)OC(C(Cl)(Cl)Cl)P(=O)(OC)OC (stereo unspecified), the max response is reported as -0.455% (inactive).
With CCCCNCC(O)c1ccc(O)cc1 (stereo unspecified) the max response was 15.5% (inactive).
For C[C@@H](CO)NC(=O)[C@@H]1C=C2c3cccc4[nH]cc(c34)C[C@H]2N(C)C1, the max response was -6.08% (inactive).
With C[C@]12C=CC(=O)C=C1CC[C@@H]1[C@@H]2CC[C@]2(C)OC(=O)CC[C@@H]12 the max response was -1.22% (inactive).
With CN1CCCC(=C(c2cccs2)c2cccs2)C1 the max response was -3.64% (inactive).
For COc1ccc(OC)c([C@@H](O)[C@H](C)N)c1, the max response was 0.514% (inactive).
For CCON=O, the max response was -5.54% (inactive).
With CCC1C(C)=NN=C(c2ccc(OC)c(OC)c2)c2cc(OC)c(OC)cc21 (stereo unspecified) the max response was 2.95% (inactive).
With CC(C)(O)[C@@H]1[C@H]2OC(=O)[C@@H]1[C@]1(O)C[C@H]3O[C@]34C(=O)O[C@H]2[C@]14C the max response was -7.5% (inactive) and 15.4% (inactive).
With O=C(CCl)c1ccc(Oc2ccc(C(=O)CCl)cc2)cc1 the max response was 0.618% (inactive).
For OC(c1ccccc1)(c1ccccc1)C1CN2CCC1CC2 (stereo unspecified), the max response was -14.7% (inactive).
With C[N+]1([O-])[C@@H]2CC[C@H]1CC(OC(=O)C(CO)c1ccccc1)C2 (stereo partly specified) the max response was 6.16% (inactive) and -9.54% (inactive).
